Data on 5 molecules can be found in PubChem BioAssay (EPA / NIEHS).

Where “and” joins values, the source holds several entries; their conditions need not be identical. Equal values may be shown once. Results filed as inconclusive are left out. Where a structure was tested more than once in an assay, its records may differ in their call. Calls of active or inactive are those of the source. The calls were made as follows, unless noted: active = hit-call score of the fitted dose curve at least 0.9, where 1 is the maximum; inactive = score below 0.9.

Read-out in assay [1]: Interferon-inducible T-cell alpha chemoattractant (ITAC), CXCL11 (gene 6373)
The assay is described as follows: BSK_BE3C_ITAC: BioMAP Diversity Plus: BE3C Assay for Interferon-inducible T-cell alpha chemoattractant (ITAC) Biomarker Activity (AID 2284279). The following applies: primary human bronchial epithelial cells. In outline: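 The assay measures I-TAC levels by ELISA in human primary bronchial epithelial cell cultures 24 hours after chemical treatment. Values reflect signal increase over the DMSO baseline.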

Read-out in assay [2]: Interleukin-8 (IL8), CXCL8 (gene 3576)
Nature of the assay: BSK_BE3C_IL8: BioMAP Diversity Plus: BE3C Assay for Interleukin-8 (IL8) Biomarker Activity (AID 2284280). The following applies: primary human bronchial epithelial cells. A digest of the protocol: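 IL-8 signal gain, normalised to DMSO vehicle, was scored after a 24 h chemical exposure of primary human bronchial epithelial cells, with detection by ELISA.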

Read-out in assay [3]: Epidermal growth factor receptor (EGFR), EGFR (gene 1956)
Nature of the assay: BSK_BE3C_EGFR: BioMAP Diversity Plus: BE3C Assay for Epidermal growth factor receptor (EGFR) Biomarker Activity (AID 2284281). The following applies: primary human bronchial epithelial cells. A digest of the protocol: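 Compound is added to human bronchial epithelial cells, cells incubate 24 h, then EGFR is detected by ELISA. Values reflect positive-direction fitting relative to DMSO.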

Read-out in the next assay: KRT18 (gene 3875)
The assay is described as follows: BSK_BE3C_Keratin818: BioMAP Diversity Plus: BE3C Assay for Keratin 818 Biomarker Activity (AID 2284282). The following applies: primary human bronchial epithelial cells. A digest of the protocol:
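BE3C: human bronchial epithelial primary cells, 24 h exposure, Keratin 8/18 ELISA; DMSO = negative control/baseline; cytotoxicity by parallel SRB stain (0.1% SRB after 10% TCA fixation, 560 nm).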

Read-out in assay [4]: Matrix Metallopeptidase 9 (MMP9), MMP9 (gene 4318)
The assay is described as follows: BSK_BE3C_MMP9: BioMAP Diversity Plus: BE3C Assay for Matrix Metallopeptidase 9 (MMP9) Biomarker Activity (AID 2284283). The following applies: primary human bronchial epithelial cells. In outline: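 BE3C, human bronchial epithelial primary cells; 24 h post-dose; MMP-9 by ELISA; positive fit vs DMSO; SRB (0.1%, TCA-fixed, 560 nm) parallel cytotox.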

Read-out in assay [5]: Plasminogen activator inhibitor-1 (PAI1), SERPINE1 (gene 5054)
The assay is described as follows: BSK_CASM3C_PAI1: BioMAP Diversity Plus: CASM3C Assay for Plasminogen activator inhibitor-1 (PAI1) Biomarker Activity (AID 2284284).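 Also: PAI-1 protein level measured by ELISA 24 h after dosing.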 The following applies: primary human coronary artery smooth muscle cells.

Read-out in assay [6]: Monocyte Chemoattractant Protein-1 (MCP1), CCL2 (gene 6347)
Nature of the assay: BSK_hDFCGF_MCP1: BioMAP Diversity Plus: hDFCGF Assay for Monocyte Chemoattractant Protein-1 (MCP1) Biomarker Activity (AID 2284285). The following applies: primary human foreskin fibroblasts. In outline:
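Human foreskin fibroblasts (hDFCGF system) were exposed to compound and secreted MCP-1 was measured by ELISA after 24 hours. Activity was fitted relative to DMSO. Cytotoxicity was checked by SRB total-protein staining in parallel cultures.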

Read-out in assay [7]: Intercellular Adhesion Molecule 1 (ICAM1), ICAM1 (gene 3383)
The assay is described as follows: BSK_hDFCGF_ICAM1: BioMAP Diversity Plus: hDFCGF Assay for Intercellular Adhesion Molecule 1 (ICAM1) Biomarker Activity (AID 2284287). The following applies: primary human foreskin fibroblasts. A digest of the protocol:
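Primary human foreskin fibroblasts (hDFCGF system) dosed with chemical; ICAM-1 quantified by ELISA at 24 h relative to DMSO. Parallel SRB total-protein staining to assess overt cytotoxicity.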

Read-out in assay [8]: TIMP metallopeptidase inhibitor 2 (TIMP2), TIMP2 (gene 7077)
The assay is described as follows: BSK_hDFCGF_TIMP2: BioMAP Diversity Plus: hDFCGF Assay for TIMP metallopeptidase inhibitor 2 (TIMP2) Biomarker Activity (AID 2284289). The following applies: primary human foreskin fibroblasts. A digest of the protocol: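 Primary human foreskin fibroblasts in the hDFCGF system, dosed for 24 h; TIMP-2 level measured by ELISA, fitted in the positive direction against DMSO; cytotoxicity checked in parallel by sulforhodamine B total protein staining.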

Read-out in assay [9]: Thrombomodulin, THBD (gene 7056)
Nature of the assay: BSK_LPS_Thrombomodulin: BioMAP Diversity Plus: LPS Assay for Thrombomodulin Biomarker Activity (AID 2284296). The following applies: primary human HUVEC with PBMC. A digest of the protocol:
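Human umbilical vein endothelial cells co-cultured with PBMC and stimulated with LPS; cell-surface thrombomodulin measured by ELISA 24 hours after compound. Gain or loss versus DMSO; cytotoxicity checked by SRB staining in parallel cultures.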

Read-out in a further assay: CD69, CD69 (gene 969)
Nature of the assay: BSK_LPS_CD69: BioMAP Diversity Plus: LPS Assay for CD69 Biomarker Activity (AID 2284303). The following applies: primary human HUVEC with PBMC. In outline:
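Human umbilical vein endothelial cells co-cultured with PBMC under LPS stimulation, chemical exposure 24 h; cell-surface CD69 measured by ELISA and fitted in the positive direction versus DMSO.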

Assay [10] can be described thus: IUF_NPC2c_oligodendrocyte_migration_120hr: Leibniz Research Institute for Environmental Medicine (IUF) 120-hour Neural Progenitor Cell Migration Assay for Oligodendrocyte Migration (NPC2c) (AID 2284297). In outline:
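Read-out is the mean distance of O4-positive oligodendrocytes from the sphere core edge at 120 h, normalized to radial glia migration and fitted in the gain direction against DMSO. Spheres of primary human neural progenitors differentiated on laminin under continuous compound exposure.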

The nature of assay [11]: IUF_NPC2a_radial_glia_migration_120hr: Leibniz Research Institute for Environmental Medicine (IUF) 120-hour Neural Progenitor Cell Migration Assay for Radial Glia Migration (NPC2a) (AID 2284298). In outline:
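Readout: distance in um from sphere core edge to migration-area edge, derived from Hoechst nuclei density with a threshold-defined polynomial boundary. Spheres: hNPC, GW 16-19, 0.3 mm, on PDL/laminin; exposure 5 days; DMSO is baseline.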

A short description of assay [12]: IUF_NPC2a_radial_glia_migration_72hr: Leibniz Research Institute for Environmental Medicine (IUF) 72-hour Neural Progenitor Cell Migration Assay for Radial Glia Migration (NPC2a) (AID 2284299). A digest of the protocol:
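Migration out of plated human neural progenitor spheres is scored at 72 h as the distance in um from the sphere core edge to the edge of the migration area. Values are the mean of four manual measurements per well, normalised to DMSO.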

Assay [13] can be described thus: IUF_NPC2b_neuronal_migration_120hr: Leibniz Research Institute for Environmental Medicine (IUF) 120-hour Neural Progenitor Cell Migration Assay for Neuron Migration (NPC2b) (AID 2284300). A digest of the protocol: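 Read-out is mean distance from sphere edge to each TUBB3-positive neuron at 120 h, expressed relative to radial glia migration distance and to DMSO baseline. Single 0.3 mm human NPC spheres differentiated on laminin under continuous compound exposure.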

Assay [14] can be described thus: IUF_NPC3_neuronal_differentiation_120hr: Leibniz Research Institute for Environmental Medicine (IUF) 120-hour Neuronal Differentiation Assay (NPC3) (AID 2284301). A digest of the protocol: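 Single 0.3 mm neurospheres from human fetal cortex were plated in differentiation medium containing test compound. Medium was half-replaced on day 3. After 120 h cells were fixed, immunostained and imaged, and neuronal fraction was scored against DMSO control.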

Assay [15] in a line: IUF_NPC4_neurite_length_120hr: Leibniz Research Institute for Environmental Medicine (IUF) 120-hour Neuronal Morphology Assay for Neurite Length (NPC4) (AID 2284302). In outline:
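Read-out is mean neurite length in µm of TUBB3-positive neurons, skeletonized from high-content fluorescence images after 120 h. Single 0.3 mm primary human neural progenitor spheres differentiated on poly-D-lysine/laminin under continuous compound exposure; DMSO was baseline.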

Assay [16] is described as follows: IUF_NPC4_neurite_area_120hr: Leibniz Research Institute for Environmental Medicine (IUF) 120-hour Neuronal Morphology Assay for Neurite Area (NPC4) (AID 2284305; active = hit-call score of the fitted dose curve at least 0.9, where 1 is the maximum). In outline: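 Neurite area is read out as the mean pixel area, excluding nuclei, of skeletonized TUBB3-positive neurons imaged after 120 h. Primary human neural progenitor spheres differentiated on poly-D-lysine/laminin with compound present from day 0. Activity was referenced to DMSO controls.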

Assay [17] is described as follows: IUF_NPC2-5_cytotoxicity_72hr: Cytotoxicity Assessment at 72 hours in the Leibniz Research Institute for Environmental Medicine (IUF) Neural Progenitor Cell Migration and Differentiation Assay for Cytotoxicity (NPC2-5) (AID 2284306; active = hit-call score of the fitted dose curve at least 0.9, where 1 is the maximum;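 also: LDH release into supernatant measured by resorufin fluorescence marking membrane damage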). In outline: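 Membrane integrity loss was scored from fluorescence (RFU) of resorufin generated by LDH in culture supernatant, 72 h after dosing. Differentiating human progenitor spheres received seven serial compound concentrations alongside a solvent control.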

By AC50 is commonly meant the concentration giving half of the maximal activity seen.

As for `CN1C(=O)N(C)C(O)C1O` (stereo not drawn), the outcome (in assay [1]; in assay [2]; in [3]; with KRT18 (gene 3875); in assay [4]; in [5]) was inactive. For the same molecule, the outcome in [6] was “inactive”; in [7] it was “inactive”; in [8] it was “inactive”; in assay [9], “inactive”; with CD69, CD69 (gene 969), “inactive”.

Turning to `Nc1ncn([C@@H]2O[C@H](CO)[C@@H](O)[C@H]2O)c(=O)n1`, the molecule was classed as inactive in [10], in assay [11], in assay [12], in assay [13], in assay [14] and in assay [15]. The call in assay [16] and in assay [17] was inactive.

As for `O=C1CCCN1CCO`, the result (in assay [1]; in assay [2]; in assay [3]; with KRT18 (gene 3875); in assay [4]; in [5]) was inactive. Besides, the outcome was “inactive” in [6]; “inactive” in assay [7]; “inactive” in [8]; “inactive” in [9]; “inactive” in the assay with CD69, CD69 (gene 969).

For the molecule `CCOC(=O)c1ccccc1C(=C1C=C(Br)C(=O)C(Br)=C1)c1cc(Br)c(O)c(Br)c1`, the half-maximal activity concentration (AC50) in [1] is 3.9 µM (active) and 3.63 µM (active); in [2], 7.85 µM (active) and 7.6 µM (active); with KRT18 (gene 3875), 3.98 µM (active) and 4.84 µM (active); in assay [4], 4.52 µM (active) and 2.5 µM (active); in [6], 3.51 µM (active) and 3.62 µM (active); in assay [7] it was 4.29 µM (active) and 4.91 µM (active). Also, the half-maximal activity concentration (AC50) in assay [8] is 3.49 µM (active) and 3.46 µM (active); in [9] it was 10.3 µM (active); with CD69, CD69 (gene 969) it was 8.66 µM (active) and 7.45 µM (active). Also, the result in [3], in [5] and in assay [9] was inactive.

Consider `CCO[Si](C)(OCC)OCC`, for which the result (in [1]; in assay [2]; in assay [3]; in the assay with KRT18 (gene 3875); in assay [4]; in assay [5]) was inactive. For the same molecule, the outcome in assay [6] was “inactive”; in assay [7], “inactive”; in assay [8], “inactive”; in assay [9] it was “inactive”; in the assay with CD69, CD69 (gene 969) it was “inactive”.
